Source: PubChem BioAssay
The list is not random: actives were taken first. Their share in the collection is about 16%.
miR-21 reporter – qHTS Assay for Modulators of miRNAs and/orActivators of miR-21 | HeLa miR-21 FLuc reporter, luciferase, 48 h | Potency, µM (doses to about 38.3 µM), for the others: at the highest dose activity change, positive = activation, actives largely listed as activators | 340,000 tested, under 10 active;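 further: % of control where 0% means no effect; miR-21 action dims this reporter so a rising signal means less miR-21 action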
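HeLa cells endogenously expressing miR-21, stably carrying CMV-driven firefly luciferase with a downstream miR-21 binding site, 2000 cells/well. Titrations up to approximately 40 uM, 48 hours; luciferase luminescence read.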
TDP1 cell CPT – qHTS for Inhibitors of human tyrosyl-DNA phosphodiesterase 1 (TDP1): qHTS in cells in presence of CPT | AID 686979, 2013 | Potency, µM (highest dose often 46.2 µM), for inactives: top-dose activity change, negative = growth inhibition, actives largely listed as inhibitors | chicken DT40 Tdp1-/-;hTDP1 cells + 20 nM CPT, ATP luminescence, 48 h | 420,000 compounds, 12% hits; further: potency means the concentration at half of the fitted maximal effect; on the % scale 0 is the no-effect control and ±100 the full control effect; nearly all actives have a fitted effect of over 55% in size
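Chicken DT40 Tdp1-/- cells complemented with human TDP1, 400 cells/well, exposed to compounds plus 20 nM camptothecin for at least 48 h at 37 C; viability read as ATP content by CellTiter-Glo luminescence.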
DT40 TDP1 no CPT – qHTS for Inhibitors of human tyrosyl-DNA phosphodiesterase 1 (TDP1): qHTS in cells in absence of CPT. DT40 Tdp1-/- hTDP1 cells, no CPT, ATP luminescence, 48 h. Potency, µM (titrated, usually from 46.2 µM), without a hit: at the highest dose activity change, negative = growth inhibition, hits mostly inhibitors. 420,000 compounds, 15% hits; further: potency means the concentration at half of the fitted maximal effect; on the % scale 0 is the no-effect control and ±100 the full control effect; nearly all actives have a fitted effect of over 55% in size
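Luminescent ATP content (CellTiter-Glo) served as the growth readout. Knockout chicken DT40 cells expressing human TDP1 were exposed to compounds without camptothecin for a minimum 48 hr at 37 °C.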
uPA generation – qHTS for Inhibitors of Cell Surface uPA Generation. cell surface uPA generation assay, qHTS. Potency, µM (highest dose often 38.3 µM), without a hit: at the highest dose activity change, negative = inhibition, most hits filed as inhibitors. 330,000 compounds, 0.31% hits. AID 540303, 2011; active means well fitted inhibition curve with a large enough effect; inconclusive means small, poorly fitted or top-dose-only effect; inactive means no such curve, though single readings can be large or run the other way; tested in mouse RAW 264.7 cells; further: potency means the concentration at half of the fitted maximal effect; on the % scale 0 is the no-effect control and ±100 the full control effect; nearly all actives have a fitted effect of over 55% in size
TDP1 block – qHTS Assay for Inhibitors of Tyrosyl-DNA Phosphodiesterase (TDP1); Tyrosyl-DNA phosphodiesterase 1 (Homo sapiens), Q9NUW8; recombinant TDP1, AlphaScreen DNA substrate cleavage; Potency, µM (titrated, usually from 130 µM), without a hit: at the top dose activity change, negative = inhibition, actives largely listed as inhibitors; 350,000 compounds, 0.28% hits; AID 485290, 2010; further: potency means the concentration at half of the fitted maximal effect; on the % scale 0 is the no-effect control and ±100 the full control effect; nearly all actives have a fitted effect of over 40% in size
Target sequence (Q9NUW8 whole entry, looked up): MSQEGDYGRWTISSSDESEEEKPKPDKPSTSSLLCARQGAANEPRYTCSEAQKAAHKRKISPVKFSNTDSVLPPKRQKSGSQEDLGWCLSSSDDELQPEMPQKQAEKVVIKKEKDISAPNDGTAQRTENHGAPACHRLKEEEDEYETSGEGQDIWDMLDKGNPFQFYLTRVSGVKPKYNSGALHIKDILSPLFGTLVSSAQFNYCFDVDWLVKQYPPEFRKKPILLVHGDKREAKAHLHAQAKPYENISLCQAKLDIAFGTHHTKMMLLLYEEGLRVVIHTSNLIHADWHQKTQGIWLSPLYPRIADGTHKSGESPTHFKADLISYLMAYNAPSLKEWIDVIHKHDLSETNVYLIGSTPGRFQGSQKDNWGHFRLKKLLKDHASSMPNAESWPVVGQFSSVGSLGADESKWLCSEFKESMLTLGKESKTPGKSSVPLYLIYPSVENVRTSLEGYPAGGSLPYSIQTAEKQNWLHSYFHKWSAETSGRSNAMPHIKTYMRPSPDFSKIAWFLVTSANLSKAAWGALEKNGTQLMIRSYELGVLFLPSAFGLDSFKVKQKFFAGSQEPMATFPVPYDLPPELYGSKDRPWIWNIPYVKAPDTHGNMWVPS
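Here, a 5' biotin and 3' phosphotyrosine-FITC DNA oligonucleotide reports Tdp1 activity: intact substrate bridges AlphaScreen beads, while cleavage leaves a 3' phosphate and drops signal. All incubations at room temperature.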
Numbers without * were called inactive; ? = inconclusive; / = not tested or not shown; ! = a repeat was not active; [ ] = another dose, or the depositor's remark. Unless noted, the call rests on the fitted dose curve; in most records, active means well fitted curve in the direction sought with a large enough effect; inconclusive means small, poorly fitted or top-dose-only effect, or another doubt; inactive means no such curve, though single readings can be large; an effect the other way counts as inactive or inconclusive.

SMILES	miR-21 reporter	TDP1 cell CPT	DT40 TDP1 no CPT	uPA generation	TDP1 block
CCOc1ccc2c(c1)C(C)=CC(C)(C)N2	/	13µM*!	?	20%	7%
CC(Oc1ccccc1F)C(=O)NCC1(N2CCOCC2)CCCCC1 (configuration not stated)	4%	?	18µM*	/	2%
Cc1cccc(NC(=O)CCC(=O)OCC(=O)c2ccc(Oc3ccc([N+](=O)[O-])cc3)cc2)c1	-14%	21µM*	?	-3%	3%
O=C(C1Cc2ccccc2CN1C(=O)c1ccccc1)N1CCN(c2ccccc2)CC1 (configuration not stated)	0%	-2%	?	0%	35µM*
CS(=O)(=O)N1CCN(c2ccccc2NC(=O)c2ccc(-c3ccc(Cl)cc3Cl)o2)CC1	0%	?	?	9%	5%
Cc1cc(C)c(Cn2c3ccccc3c3cnn(CC(=O)NCCC4=CCCCC4)c(=O)c32)c(C)c1	-1%	21µM*	16µM*	/	5%
COC(=O)C1C=CC(OC2OC(COC(C)=O)C(OC(C)=O)C(OC(C)=O)C2OC(C)=O)n2c(=O)n(-c3ccccc3)c(=O)n21 (configuration not stated)	/	0.73µM*	0.82µM*	-11%	/
Cc1cc(-c2ccccc2)nc(Cl)c1C#N	-5%	2%	2%	-2%	-5%
O=C(NCCCN1CCOCC1)NC1CCCCC1	-5%	-5%	?	-11%	-5%
CCOC(=O)c1ccc(N=c2sc(C(=O)OC)cc(=O)n2Cc2ccco2)cc1	-16%	13µM*	21µM*	6.3µM*	0%
Cc1c(C(=O)N2CCC(C)CC2)oc2ccc3c(c12)C(O)CC1(CCCCC1)O3 (configuration not stated)	12%	16µM*	?	?	2%
CC(=O)c1cc2c(cc1NC(=O)CN1CCN(c3ccc(F)cc3)CC1)OCO2	-2%	-11%	-28%	2%	4%
CCOc1ccc(C2CC(c3ccc(OC)c(OC)c3)n3nc(N)nc3N2)cc1 (configuration not stated)	-10%	-22%	-24%	10%	3%
O=C(OCCCc1cc2ccccc2c(=O)o1)N1CCOCC1	/	?	?	-1%	3%
CN1CCN(C(=O)c2cc3cc(F)ccc3[nH]2)CC1	-17%	?	-17%	-18%	/
Cc1ccc(NC(=O)Nc2ccccc2C#N)c(Cl)c1	-3%	-25%	-27%	-2%	4%
CCOC(=O)C1(S(=O)(=O)c2ccc(Cl)cc2)CCN(Cc2ccc(Cl)cc2)CC1	11%	16µM*	18µM*	/	2%
COc1cccc(NC(=O)c2ccc(-c3ccc([N+](=O)[O-])cc3)o2)c1	-22%	-29%	?	-5%	8%
O=C(Nc1cccc(F)c1)c1cccc2c1C(=O)N(C1CCCCC1)C2	1%	1%	-1%	4%	-4%
Cn1c(SCC(=O)NCc2ccco2)nnc1-c1cccs1	-4%	7%	-13%	-1%	4%
O=C1c2[nH]nc(-c3ccccc3O)c2C(c2cccc(Br)c2)N1Cc1ccncc1 (configuration not stated)	?	2.9µM*	1.2µM*	/	2%
CCCCCCCCCCOC(=O)Cn1c(COc2ccccc2OC)[n+](C)c2ccccc21	29%	1µM*	1.3µM*	-15%	5%
CCn1c(=N)c(C(=O)NC2CCCC2)cc2c(=O)n3cc(C)ccc3nc21	-3%	-6%	1%	/	/
COCc1ccc(CN2CCCC(CO)(Cc3cccc(OC)c3)C2)o1 (configuration not stated)	2%	?	-43%	?	4%
Cc1cc(N/N=C/c2ccccc2F)nc(NCc2ccccc2)n1	7%	?	12µM*	-8%	0%
SMILES	miR-21 reporter	TDP1 cell CPT	DT40 TDP1 no CPT	uPA generation	TDP1 block
Cc1c(-c2ccccc2)nc2c(Cl)cccc2c1C(=O)OCC(=O)c1ccc(F)cc1	3%	?	5.8µM*	/	/
Cn1/c(=N\NC(=O)C2CCCCC2)sc2ccccc21	-20%	3%	8%	/	6%
CCc1cc(=O)oc2cc3occ(-c4ccc(OC)c(F)c4)c3cc12	30%	4.6µM*	2.1µM*	-9%	-5%
COc1ccc(NC(=O)O/N=C/c2c(C)nn(C(C)(C)C)c2C)cc1	-44%	-20%	?	2µM*	1%
COc1cccc(/C=C/C(=O)OCC(=O)NC2CC2)c1	/	5%	14%	12%	-2%
CC(C)CC(O)(c1ccccc1)C(CN1CCOCC1)c1ccccc1 (configuration not stated)	6%	?	21µM*	-1%	/
COc1cc(C(=O)OCc2ccccc2C#N)ccc1OCC(=O)N1CCOCC1	/	0%	12%	7%	0%[56.1 µM]
Cc1ccc(NS(=O)(=O)c2cccc(C(=O)O)c2)cc1C	/	/	/	/	3%
Cc1ccc(C)c(N2CCN(S(=O)(=O)c3ccc4c(c3)OCCO4)CC2)c1	-4%	-14%	-27%	9%	1%
Cc1ccc2nc(N(CCCN(C)C)C(=O)c3ccc(S(=O)(=O)N4CCc5ccccc5C4)cc3)sc2c1	24%	5.2µM*	5.8µM*	-11%	8%
Cc1cccc(CN2C(=O)c3ccccc3Sc3ccc(C(=O)NCCc4ccccc4)cc32)c1	9%	-16%	?	/	8%
CCCCOc1ccc(/C=C/C(=O)OCC(=O)NC2CCS(=O)(=O)C2)cc1OCC (configuration not stated)	/	-6%	-2%	1%	-12%
Brc1ccc(C2Nc3cccc4cccc(c34)N2)s1	-7%	21µM*	?	-1%	0%
COc1ccc([C@H]2C[C@H](O)[C@@H](n3cc(-c4ccc(F)cc4)nn3)CN2C(=O)C2CCCCC2)cc1	/	7%	-2%	/	/
CC(C)c1ccc2oc(=O)cc(CN3CCCCC3)c2c1	-14%	29µM*	23µM*	2%	/
Cc1sc2ccccc2[n+]1CC(=O)O	-5%	-9%	-7%	7%	-2%
COC(=O)C1C(O)=C(C=Nc2cccc3ccccc23)C(=O)CC1(C)C (configuration not stated)	-1%	-8%	?	-17%	-5%
Cc1cccc(OCC(=O)Nc2cc(-c3nc4cc(Cl)ccc4o3)ccc2C)c1	/	7.1µM*	?	/	/
